# The full list was thinned out, with hits kept by preference.
# Dicer processing – blocks human Dicer maturation of pre-miR-21 | 47,000 compounds, 6% hits | Q9UPY3 | z-score at 25 µM | cat-ELCCA pre-miR-21 Dicer processing, chemiluminescence; hits give high values | AID 1347074; in the data active = z-score above about 3, passing the limit was not always enough;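 also: higher signal means more uncleaved substrate so more Dicer inhibition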
# Target sequence (Q9UPY3 whole entry, looked up): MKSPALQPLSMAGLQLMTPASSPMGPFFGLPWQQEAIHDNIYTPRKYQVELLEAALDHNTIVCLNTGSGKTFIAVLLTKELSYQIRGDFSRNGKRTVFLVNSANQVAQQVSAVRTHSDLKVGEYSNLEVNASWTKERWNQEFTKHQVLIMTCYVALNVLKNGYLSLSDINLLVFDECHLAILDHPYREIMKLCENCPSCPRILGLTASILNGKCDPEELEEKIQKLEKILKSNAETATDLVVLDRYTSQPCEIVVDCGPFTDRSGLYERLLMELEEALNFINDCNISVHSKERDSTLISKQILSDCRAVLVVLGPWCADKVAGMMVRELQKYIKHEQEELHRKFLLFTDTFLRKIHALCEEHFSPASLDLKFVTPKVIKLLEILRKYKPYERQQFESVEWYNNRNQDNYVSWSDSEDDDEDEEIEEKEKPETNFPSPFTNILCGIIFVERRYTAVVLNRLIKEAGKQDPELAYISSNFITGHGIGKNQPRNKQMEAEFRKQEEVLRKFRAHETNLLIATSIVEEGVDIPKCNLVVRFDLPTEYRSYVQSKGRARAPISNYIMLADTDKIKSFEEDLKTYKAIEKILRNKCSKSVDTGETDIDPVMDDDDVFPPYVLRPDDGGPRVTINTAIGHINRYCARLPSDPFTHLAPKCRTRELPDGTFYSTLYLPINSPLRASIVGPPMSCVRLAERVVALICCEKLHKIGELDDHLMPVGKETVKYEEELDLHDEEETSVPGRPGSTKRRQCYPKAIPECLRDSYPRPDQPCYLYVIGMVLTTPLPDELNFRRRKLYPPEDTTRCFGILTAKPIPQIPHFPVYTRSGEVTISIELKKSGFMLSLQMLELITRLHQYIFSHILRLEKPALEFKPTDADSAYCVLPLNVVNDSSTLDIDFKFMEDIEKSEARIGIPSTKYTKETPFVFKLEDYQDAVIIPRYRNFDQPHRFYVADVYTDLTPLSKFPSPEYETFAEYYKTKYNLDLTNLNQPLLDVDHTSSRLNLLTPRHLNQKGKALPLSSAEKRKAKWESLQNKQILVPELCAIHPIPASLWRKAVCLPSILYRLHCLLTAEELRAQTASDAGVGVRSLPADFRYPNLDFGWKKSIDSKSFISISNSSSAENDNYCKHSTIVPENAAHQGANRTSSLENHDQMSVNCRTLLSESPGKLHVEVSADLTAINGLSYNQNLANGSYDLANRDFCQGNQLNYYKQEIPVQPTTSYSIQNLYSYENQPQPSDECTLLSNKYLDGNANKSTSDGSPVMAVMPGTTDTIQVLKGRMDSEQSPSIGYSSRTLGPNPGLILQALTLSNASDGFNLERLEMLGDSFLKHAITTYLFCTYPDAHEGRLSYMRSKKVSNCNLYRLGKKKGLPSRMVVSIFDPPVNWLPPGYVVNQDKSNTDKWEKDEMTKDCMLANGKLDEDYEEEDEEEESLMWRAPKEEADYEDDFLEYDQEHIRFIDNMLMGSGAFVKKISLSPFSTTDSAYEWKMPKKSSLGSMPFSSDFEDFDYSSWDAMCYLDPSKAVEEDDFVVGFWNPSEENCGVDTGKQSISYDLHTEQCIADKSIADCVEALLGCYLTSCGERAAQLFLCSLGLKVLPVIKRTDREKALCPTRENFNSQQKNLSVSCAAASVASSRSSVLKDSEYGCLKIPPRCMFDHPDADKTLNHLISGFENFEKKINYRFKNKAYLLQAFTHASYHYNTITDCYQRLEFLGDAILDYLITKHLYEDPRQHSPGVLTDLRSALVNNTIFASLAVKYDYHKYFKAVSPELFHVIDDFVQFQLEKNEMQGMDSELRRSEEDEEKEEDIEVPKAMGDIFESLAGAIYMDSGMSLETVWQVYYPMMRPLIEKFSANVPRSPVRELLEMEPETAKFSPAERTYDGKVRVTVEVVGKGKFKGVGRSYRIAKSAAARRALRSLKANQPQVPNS
# Hits are given with their value; i = inactive.
SMILES,Dicer processing
Cc1cc(=O)oc2cc(NS(=O)(=O)c3cccs3)ccc12,i
COc1ccccc1Nc1nc(C)cs1,i
Cc1ccnc(NC(c2cccc(F)c2)c2ccc3ccc(C)nc3c2O)c1 (stereo not drawn),6.1
Cc1ccc(-n2nc(C)c3c(C(F)(F)F)cc(-c4ccco4)nc32)cc1,i
COC(=O)C1=NNC2C(=O)N(c3ccc(F)cc3)C(=O)C12 (stereo not drawn),i
CCNc1nc(SCC(=O)OCC)nc2sc3c(c12)CCC(C)C3 (stereo not drawn),i
COc1ccc(-n2c(C)c([N+](=O)[O-])c3ccc(O)c(CN4CCCCC4)c32)cc1,3.51
Cc1cc(N=CNO)c2ccccc2n1,i
Cc1ccnc(Nc2nc(-c3c(C)nc4cc(C)ccn34)cs2)c1,5.6
O=C1CC2(CCCC2)C(=O)N1C1CCN(c2nccc(C(F)(F)F)n2)CC1,i
CC1=CC(C)C2COC(c3ccccc3O)C1C2 (stereo not drawn),i
Cc1cc(=O)n2ncnc2n1CC(=O)N/N=C/c1ccc(Cl)cc1,i
COc1ccc(Oc2c(C(F)(F)F)oc3c(CN4CCCCC4)c(O)ccc3c2=O)cc1,i
CCn1c(=S)ccc2cc(OC)ccc21,i
Cc1ccccc1OCC(O)Cn1c(CO)nc2ccccc21 (stereo not drawn),i
COCCCNC(=S)N/N=C/c1ccc(O)cc1,i
Clc1ccc(OCOc2ccc(Cl)cc2Cl)c(Cl)c1,i
CSc1ssc(=Nc2ccc(F)c(F)c2)c1-c1ccccc1,3.6
CCn1c[n+](CC(O)COc2ccccc2)c2ccccc21 (stereo not drawn),i
Cc1csc2sc(-c3ccn[nH]3)c(C)c12,3.5
CCOc1cc(C2C(C(=O)OC3CCCCC3)=C(C)NC3=C2C(=O)CC(C)(C)C3)ccc1OC(C)=O (stereo not drawn),5.4
CCOC(=O)NC(Nc1cccc(C)c1)(C(=O)OCC)C(F)(F)F (stereo not drawn),i
CC1=CC(C)C2COC(c3ccccc3O)C1C2C (stereo not drawn),i
CCCCCCn1c(C(C)O)nc2ccccc21 (stereo not drawn),i
CCCC(=O)N(c1ccc2oc(=O)sc2c1)S(=O)(=O)c1ccc(OC)cc1,i
SMILES,Dicer processing
O=c1oc2cc3occ(-c4ccccc4)c3cc2c2ccccc12,i
Clc1ccc(/C=N/Nc2cc(-c3ccccc3)nc3ncnn23)c(Cl)c1,i
O=C1CSC(=O)N1c1ccc(C(F)(F)F)cc1,3.9
Nc1nc(-c2cccnc2)nn1C(=O)c1cccs1,i
CCOC(=S)SCc1c(F)cccc1Cl,4.3
COc1ccc(/C(C)=N/N=C/c2cc(OC)c(OC)c(OC)c2)cc1,i
COC(=O)c1[nH]c2ccc([N+](=O)[O-])cc2c1-c1ccccc1,i
Oc1ccc(NCc2cccs2)cc1,i
CCOC(=O)Cn1c(-c2cccnc2)nc(-c2ccccc2)c1-c1ccccc1,i
Cc1ccc2occ(C3Nc4ccccc4NC4=C3C(=O)CC(c3ccccc3Cl)C4)c(=O)c2c1 (stereo not drawn),i
COc1cccc(C2C(C(=O)OCc3ccccc3)=C(C)NC3=C2C(=O)CC(C)(C)C3)c1OC (stereo not drawn),i
COC(=O)c1cc(S(=O)(=O)C(C)C)cs1,i
Cc1cc(-c2onc(C)c2-c2nc(-c3cccc(C(F)(F)F)c3)no2)no1,i
Cc1nc(N=Nc2ccc(S(=O)(=O)O)cc2S(=O)(=O)O)c(COP(=O)(O)O)c(C=O)c1O,3.07
N#Cc1cc(F)cc(F)c1NC(=O)c1cccs1,i
COc1nc(-c2ccc(C)cc2)ccc1-c1noc(-c2cccnc2)n1,3.5
